Screening data: PubChem, several laboratories
Sampled rows, rich in hits. Any-hit rate of the full collection: about 1.8%.
697 NFkB inh: inhibitors of the PMA/ionomycin-induced NF-kB reporter in 697 B cells; 697 B-cell NF-kB luciferase reporter, 16 h; inhibition, % at 4 µM; hit rate 0.33% among 330,000; AID 435022; in the data active = inhibition above about 35%
Beta cell apopt: beta cell apoptosis inhibition. protection from apoptosis, % (concentration not given with the values). hit rate 0.8% among 300,000. INS-1E cytokine-induced death, ATP luminescence, 48 h; percent of positive-control rescue, neutral wells zero;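 active = Every replicate reaches about 75%, or at least half do and their mean reaches it too, limit read from the data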;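 note: 0% = cytokine-treated negative control wells and 100% = positive control rescue; higher means more ATP so stronger rescue from cytokine killing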
Gli-Sufu block: antagonists of Gli-Sufu signaling. Sufu-KO-LIGHT fibroblasts, Gli luciferase reporter luminescence. inhibition, % at 5 µM. hit rate 0.74% among 340,000. AID 588413;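 active = inhibition above about 55%, limit read from the data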;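 note: 0% = DMSO-treated cells and 100% = wells with medium but no cells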
Jurkat NFkB inh: inhibitors of the PMA/ionomycin-induced NF-kB reporter in Jurkat cells | PMA/ionomycin-induced NF-kB luciferase reporter, luminescence | inhibition, % at 4 µM | hit rate 0.53% among 330,000; in the data active = inhibition above about 50%
Gli-Sufu confirm: confirmation of Gli-SUFU pathway antagonists; hit rate 40% among 2,500; shares compounds with Gli-Sufu block; Sufu-KO-LIGHT cells, Gli luciferase reporter, luminescence; AID 602428; inhibition, % at 5 µM;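 active = mean inhibition at 5 µM reaching about 45%, limit read from the data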;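 note: plate controls were DMSO-treated cells for no effect and wells lacking cells for full effect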
Gli cytotox: cytotoxicity counter-screen for Gli-SUFU antagonists; shares compounds with Gli-Sufu block; Sufu-KO-LIGHT cells cytotoxicity, ATP luminescence; cytotoxicity, % at 5 µM; hit rate 32% among 2,500;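 active = mean cytotoxicity at 5 µM above about 25%, limit read from the data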;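 note: cells exposed to compound overnight for roughly 16 to 18 hours; plate controls were DMSO wells with cells for no effect and medium without cells for full effect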
Wnt3a cs: Wnt3a reporter inhibition counter-screen; shares compounds with Gli-Sufu block; AID 651995; Wnt-LIGHT cells, Wnt3a-driven luciferase reporter, luminescence; inhibition, % at 6.25 µM; hit rate 20% among 2,500;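 active = mean inhibition above about 25%, limit read from the data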
The depositor's hits bear a star.

Results for COc1cc(C(=O)NC2CCN(C)CC2)ccc1Nc1ncc2c(n1)N(C1CCCCC1)CCC(=O)N2C ?
Gli-Sufu block: 82.4*; Gli-Sufu confirm: 78.7*; Gli cytotox: 18.9; Wnt3a cs: -70.2

What do the screens show for `Cc1cccc(OCc2nnc(SCC(=O)c3ccccc3)o2)c1`?
697 NFkB inh: 33.9; Gli-Sufu block: -12.6; Jurkat NFkB inh: -13.2

How did CCCS(=O)(=O)C(=C1NCCO1)S(=O)(=O)CCC do in these assays?
697 NFkB inh: 13.2; Beta cell apopt: -1.6; Gli-Sufu block: 14.4; Jurkat NFkB inh: -19.4

How did Cc1nn(-c2ccccc2)c(N)c1-c1ccccc1 do in these assays?
697 NFkB inh: -39.1; Beta cell apopt: -2.7; Gli-Sufu block: -17.3; Jurkat NFkB inh: -45.4

What do the screens show for `CC1(C)CC(NC(=O)c2cccc(Cl)c2)CC(C)(C)N1`?
697 NFkB inh: 2.8; Gli-Sufu block: -5.3; Jurkat NFkB inh: -4.1

Results for Cc1cc(N/N=C/c2cccc([N+](=O)[O-])c2)nc(-n2nc(C)cc2C)n1 ?
697 NFkB inh: 10.7; Beta cell apopt: 59.1; Gli-Sufu block: 4.8; Jurkat NFkB inh: -0.3

What do the screens show for `C[n+]1c2n(c3ccccc31)N=C(c1ccc(Cl)cc1)CS2`?
697 NFkB inh: -15.9; Beta cell apopt: 75.8*; Gli-Sufu block: 61.4*; Jurkat NFkB inh: 9.0; Gli-Sufu confirm: 65.6*; Gli cytotox: 37.4*; Wnt3a cs: -8.6

What do the screens show for `Cc1[nH]c2ccccc2c1/C=C/c1nc2ccccc2c(=O)n1-c1cccc([N+](=O)[O-])c1`?
697 NFkB inh: -13.2; Beta cell apopt: 2.6; Gli-Sufu block: 50.4; Jurkat NFkB inh: 4.5; Gli-Sufu confirm: 19.5; Gli cytotox: 8.4; Wnt3a cs: -8.3

What do the screens show for `O=C(O)c1ccc(NC(=O)c2cccc(C(=O)Nc3ccc(C(=O)O)cc3)n2)cc1`?
697 NFkB inh: 17.6; Beta cell apopt: -6.6; Gli-Sufu block: 65.6*; Jurkat NFkB inh: -3.0; Gli-Sufu confirm: 15.8; Gli cytotox: 12.6; Wnt3a cs: 9.1

What do the screens show for `COc1cc(C(=O)NC(=S)Nc2cccc(-c3cc4ccccc4oc3=O)c2)cc(OC)c1OC`?
697 NFkB inh: -12.8; Beta cell apopt: 12.4; Gli-Sufu block: -30.4; Jurkat NFkB inh: 11.3

Results for CCCCCCc1cc2cc(C(=O)Nc3ccc(OC)cc3)c(=O)oc2cc1O ?
697 NFkB inh: -60.2; Beta cell apopt: 50.4; Gli-Sufu block: 34.0; Jurkat NFkB inh: 24.4

What do the screens show for `CCCCOc1ccccc1NC(=O)c1scc2c1OCCO2`?
Gli-Sufu block: 55.9*; Gli-Sufu confirm: 14.9; Gli cytotox: 15.3; Wnt3a cs: -45.9

How did COc1ccc2c(c1)nc(SCC(=O)C(C)(C)C)n2C do in these assays?
697 NFkB inh: 2.6; Beta cell apopt: -2.3; Gli-Sufu block: 63.8*; Jurkat NFkB inh: -2.5; Gli-Sufu confirm: 23.9; Gli cytotox: 5.8; Wnt3a cs: -5.5

How did C=CCNC(=O)c1ccccc1NC(=O)C1CCN(S(=O)(=O)c2ccc(SC)cc2)CC1 do in these assays?
697 NFkB inh: -6.9; Beta cell apopt: 2.0; Gli-Sufu block: 65.9*; Jurkat NFkB inh: 14.6; Gli-Sufu confirm: 9.6; Gli cytotox: 5.4; Wnt3a cs: -43.2

How did O=C(Nc1ccccc1C(=O)NC(Cc1c[nH]c2ccccc12)C(=O)O)c1ccccc1 (stereo not drawn) do in these assays?
697 NFkB inh: 10.3; Beta cell apopt: -6.9; Gli-Sufu block: -6.5; Jurkat NFkB inh: -8.1

What do the screens show for `CCn1c(C)c(C)c2cc(C(=O)NCCN3CCOCC3)ccc21`?
697 NFkB inh: -50.2; Beta cell apopt: -3.7; Gli-Sufu block: 57.7*; Jurkat NFkB inh: -16.1; Gli-Sufu confirm: 29.2; Gli cytotox: 6.2; Wnt3a cs: -10.3

What do the screens show for `c1ccc(CN2CCOCC2)cc1`?
697 NFkB inh: 3.4; Beta cell apopt: -0.5; Gli-Sufu block: -1.3; Jurkat NFkB inh: -6.7

What do the screens show for `O=C(Nc1ccc2ccccc2c1)c1cc(F)c(F)cc1Cl`?
697 NFkB inh: -137.5; Beta cell apopt: 2.2; Gli-Sufu block: -108.3; Jurkat NFkB inh: -125.2

What do the screens show for `O=C(NC1CCCc2ccccc21)c1cn2ccccc2n1` (stereo not drawn)?
697 NFkB inh: 8.6; Beta cell apopt: -8.0; Gli-Sufu block: 1.1; Jurkat NFkB inh: -10.5

Results for Cc1cc(C)nc(NC(=O)c2ccc(C)c([N+](=O)[O-])c2)n1 ?
697 NFkB inh: -7.8; Beta cell apopt: -0.9; Gli-Sufu block: 1.9; Jurkat NFkB inh: -13.7

Results for COc1ccc(NS(=O)(=O)c2ccc(N/N=C(\C)c3ccncc3)c([N+](=O)[O-])c2)cc1 ?
697 NFkB inh: -69.0; Beta cell apopt: 49.7; Gli-Sufu block: 66.0*; Jurkat NFkB inh: 27.0; Gli-Sufu confirm: 65.8*; Gli cytotox: 24.9; Wnt3a cs: 34.5*

How did CN(C)C1=NC[C@H](Cc2ccccc2)N1CCCCc1ccccc1 do in these assays?
697 NFkB inh: -51.0; Beta cell apopt: 9.9; Gli-Sufu block: 54.1; Jurkat NFkB inh: 10.8; Gli-Sufu confirm: 37.9; Gli cytotox: 28.9*; Wnt3a cs: -18.2

How did Cc1cccc(N(Cc2ccccc2)C(=O)CCl)c1 do in these assays?
Gli-Sufu block: 76.9*; Gli-Sufu confirm: 29.1; Gli cytotox: 27.5*; Wnt3a cs: -8.6

What do the screens show for `Cc1nn(Cc2noc(C(=O)NC3CCC(C)CC3)n2)c(C)c1Br` (stereo not drawn)?
697 NFkB inh: 9.3; Beta cell apopt: 20.5; Gli-Sufu block: 50.7; Jurkat NFkB inh: 3.3; Gli-Sufu confirm: 80.1*; Gli cytotox: 28.7*; Wnt3a cs: 1.2

How did Cc1cc(C)c(/C=N/NC(=O)c2nnn(-c3nonc3N)c2COc2ccc(F)cc2)c(C)c1 do in these assays?
697 NFkB inh: -4.1; Beta cell apopt: -2.7; Gli-Sufu block: 54.8; Jurkat NFkB inh: -6.8; Gli-Sufu confirm: 16.3; Gli cytotox: 16.3; Wnt3a cs: -7.9

How did Oc1cc(-c2ccncc2)cc2cccnc12 do in these assays?
697 NFkB inh: -3.4; Beta cell apopt: 45.9; Gli-Sufu block: 50.2; Jurkat NFkB inh: 17.5

Results for Cc1ccccc1-c1noc(CNC(=O)COc2ccccc2)n1 ?
697 NFkB inh: 11.2; Beta cell apopt: 0.6; Gli-Sufu block: 5.9; Jurkat NFkB inh: 9.7

What do the screens show for `CCOC(=O)N1CCN(c2ncnc3c2[nH]c2ccc(F)cc23)CC1`?
697 NFkB inh: 19.3; Beta cell apopt: 76.1*; Gli-Sufu block: 76.5*; Jurkat NFkB inh: 26.3; Gli-Sufu confirm: 74.8*; Gli cytotox: 26.9*; Wnt3a cs: -6.5
